# Hits are enriched below; roughly 3.9% of the tested compounds scored in any of these assays.
# BH1578 lux ind = quorum light induction in luxS cqsA deficient V. cholerae; V. cholerae BH1578 lux reporter, luminescence, 6 h; activation, % at 18.7 µM; 0.16% of 350,000 active; in the data active means activation mostly above about 9.7%, no sharp cut-off
# GDH-TPI counter = GDH-TPI coupled enzyme inhibition counter-screen. GDH-TPI coupled enzyme counterscreen, NADH absorbance. inhibition, % at 4.8 µM. 1.2% of 360,000 active
# CCHF vOTU inh = CCHFV vOTU protease inhibition; inhibition, % at 11.5 µM; AID 651958; Pep-AMC fluorescence; 0.55% of 370,000 active
# FBA Mtb inh = inhibitors of M. tuberculosis fructose-bisphosphate aldolase | 2.3% of 360,000 active | inhibition, % at 1 µM | purified M. tuberculosis FBA, fluorescence read-out; in the data active means inhibition above about 27%
# Target sequence (P9WQA3 whole entry, looked up): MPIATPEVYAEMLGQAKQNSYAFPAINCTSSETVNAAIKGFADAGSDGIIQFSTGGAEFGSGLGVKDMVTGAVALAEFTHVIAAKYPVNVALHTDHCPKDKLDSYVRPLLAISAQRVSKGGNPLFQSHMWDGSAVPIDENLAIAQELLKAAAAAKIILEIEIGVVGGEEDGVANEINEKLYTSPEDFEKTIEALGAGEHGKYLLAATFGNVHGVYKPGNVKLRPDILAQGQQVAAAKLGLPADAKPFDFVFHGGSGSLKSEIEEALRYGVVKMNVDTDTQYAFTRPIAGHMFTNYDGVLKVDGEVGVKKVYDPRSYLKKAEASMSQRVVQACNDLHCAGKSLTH
# Hits are given with their value; . = inactive; / = not tested or not shown; + = active, no number. Unless noted, no stated cut-off is given here; in the data, active means inhibition above about 30%; inactive means the rest.
SMILES,BH1578 lux ind,GDH-TPI counter,CCHF vOTU inh,FBA Mtb inh
CC(=O)NC(CCS(C)(=O)=O)C(=O)Nc1c(C)cccc1C (centres undefined),.,.,.,.
Cc1cc(NCCCOC(C)C)n2c(nc3ccccc32)c1C#N,.,.,.,190
Cc1nc2ccccc2c(N)c1C(=O)/C=C/c1ccccc1,.,37.1,.,.
COc1ccc(Cl)cc1C(=O)NC(=S)Nc1nc(C)cc(C)n1,.,.,.,.
CC1(C(=O)NCc2cccc3ccccc23)CCN1Cc1ccc2ccccc2c1 (centres undefined),.,.,.,.
O=C(CSc1n[nH]c(-c2cccs2)n1)N1CCN(S(=O)(=O)c2ccccc2)CC1,.,.,.,.
CCC(=O)/C=C1/Sc2ccc(OC)cc2N1CC,.,35,.,.
NC(=O)C1CCN(CC(=O)Nc2cc(Cl)ccc2Oc2ccccc2)CC1,.,.,.,.
CS(=O)(=O)c1ccc(Cl)c(NC(=O)COC(=O)c2ccc(F)cc2Cl)c1,.,.,.,.
CCCn1c(=N)c(C(=O)NCC2CCCO2)cc2c(=O)n3cccc(C)c3nc21 (centres undefined),.,.,.,+
CC[C@]12c3[nH]c4ccc(OC)cc4c3CCN1C(=O)C(CC(=O)NCCc1ccccn1)C[C@@H]2C(=O)N1CCN(C(=O)c2ccco2)CC1 (some centres undefined),.,.,.,.
NC(=S)N/N=C/c1ccc(OC(=O)c2cccnc2)cc1,.,.,.,.
O=Cc1ccc(OC(=O)c2cc(Cl)nc3ccccc23)cc1,.,.,.,.
CC12CCC(C(=O)Nc3c(Cl)cccc3Cl)(C(Br)C1=O)C2(C)C (centres undefined),.,.,.,.
O=C(Cc1cccs1)N/N=C/C=C\c1ccccc1[N+](=O)[O-],.,.,.,.
NC(=O)CC(NC(=O)Cc1ccc(Cl)cc1)c1ccc(NC2CCN(Cc3ccccc3)CC2)c([N+](=O)[O-])c1 (centres undefined),.,.,.,.
C=CCn1c(NC(=O)c2ccco2)nc2ccccc21,.,34.7,.,.
O=C(COc1ccccc1[N+](=O)[O-])N/N=C/C=C/c1ccco1,.,49,.,.
O=[N+]([O-])c1cc(-c2ccc(/C=N/n3cnnc3)o2)ccc1Cl,.,.,.,.
C/C(=N\Nc1nc2ccccc2[nH]1)c1ccc2c(c1)OCCO2,.,.,.,.
COc1ccc(/C=C2\SC(N3CCCCC3)=NC2=O)cc1,.,47,.,.
C=CCNC(=O)/C(=C\C=C\c1ccccc1)NC(=O)c1ccc(OCCCC)cc1,.,35,.,.
O=S1(=O)CCN2C=C(Cl)C=C(Cl)C2=N1,.,.,.,140.2
CSc1ccc(/C=N/NC(=O)c2sccc2C)cc1,.,45,.,.
Clc1ccc(COC(Cn2ccnc2)c2ccc(Cl)cc2Cl)cc1 (centres undefined),.,.,.,.
SMILES,BH1578 lux ind,GDH-TPI counter,CCHF vOTU inh,FBA Mtb inh
CSc1ccc(/C=N/NC(=O)c2cc(O)cc(O)c2)cc1,.,49,.,.
Fc1ccc(-c2ccc(/C=N\n3cnnc3)o2)cc1Cl,.,41.9,.,.
CCOC(=O)c1ccc(N2C(=O)CC(N3CCC(O)(c4ccc(Cl)cc4)CC3)C2=O)cc1 (centres undefined),.,39,.,.
COc1cccc2[nH]c3c(N4CCC5(CC4)OCCO5)ncnc3c12,.,.,.,149
COc1ccc2[nH]c3c(=O)n(CCN4CCOCC4)cnc3c2c1,.,31,.,152
Cc1ccc(CN2CCSc3ccc(C(=O)NC4CCCC4)cc32)cc1,.,.,/,.
CS(=O)(=O)Nc1ccc(C(=O)CC(=O)Nc2ccc([N+](=O)[O-])cc2)cc1,.,77,.,.
CCN(CC)S(=O)(=O)c1ccc(N/N=C(\C)c2cccnc2)nc1,.,35,.,.
Cc1cc(NCC2CCCO2)n2c(nc3ccccc32)c1C#N (centres undefined),.,.,.,+
Nc1nc(Nc2ccc(Cl)cc2)n[nH]1,.,.,.,.
COc1ccc(/C=C/C(=O)Nc2ccc(-n3nncc3-c3ccc(OC)c(OC)c3)cc2)cc1OC,.,36,.,.
Cc1ccc(S(=O)(=O)Oc2ccc(C)cc2/C=N/N=C2\NC(=O)C(C)S2)cc1 (centres undefined),.,38,.,.
CN(CCNC(=O)C1CCN(S(=O)(=O)N2CCOCC2)CC1)CCc1ccccc1,.,.,.,.
Cc1ccc(C(=O)NNC(=O)c2nn(-c3ccc(F)cc3)ccc2=O)cc1,.,33,.,.
COc1ccc(/C=N/NC(=S)Nc2ccccc2[N+](=O)[O-])cc1O,.,49.4,.,.
COCCn1c(N)c(C(=O)Nc2sc3c(c2C(=O)OC)CCCC3)c2nc3ccccc3nc21,.,.,.,.
O=C(Cc1ccccc1[N+](=O)[O-])c1ccc2c(c1)OCO2,.,.,.,.
CC(=O)c1ccc(S(=O)(=O)Nc2ccc3c(c2)OCO3)cc1,.,.,.,.
COc1cccc2c1C(=O)O/C2=C/c1ccc2c(c1)OCO2,.,.,.,.
O=C(CN1CCCCC1)Nc1ccc(Br)cc1[N+](=O)[O-],48,.,.,.
Cc1c(OCC(=O)N2CCC(C(=O)O)CC2)ccc2c3c(c(=O)oc12)CCC3,.,.,.,.
CC(NCCCOc1cccc2ccccc12)c1ccccc1 (centres undefined),.,.,.,.
COc1cc(/C=C/C2=NNC(=O)CC2)cc(OC)c1OC,.,45.1,.,.
CCOc1cc(C(=O)NCCN2C(=O)S/C(=C\c3cccnc3)C2=O)cc(OCC)c1OCC,.,.,.,.
CCOC(=O)c1c(-c2ccccc2)oc2ccc(OCC(=O)NNC(=O)CCC(=O)O)cc12,.,.,.,122.3
SMILES,BH1578 lux ind,GDH-TPI counter,CCHF vOTU inh,FBA Mtb inh
CCSc1n[nH]c2nc3c(c(=O)n12)C1(CCCCC1)Cc1ccccc1-3,.,.,.,.
O=C(NNC(=O)c1ccncc1)NC1CCCCC1,.,.,.,.
Cc1cccc2cc(C(c3nnnn3C3CCCC3)N3CCOCC3)c(=O)[nH]c12 (centres undefined),.,.,.,.
CCN1CCN(CCCNC(=O)C(=O)c2c(C)[nH]c3ccccc23)CC1,.,.,.,.
O=C(C=Cc1ccc2c(c1)OCO2)C1CC1,.,36,.,.
CC(=O)OC[C@H]1O[C@@H](Oc2cc3ccc(=O)oc3cc2OC(C)=O)[C@H](OC(C)=O)[C@@H](OC(C)=O)[C@@H]1OC(C)=O,.,.,.,+
COc1cc(/C=C2\SC(N3CCCCC3)=NC2=O)cc(OC)c1OC,.,33,.,.
O=C(CCN1C(=O)/C(=C/c2cccs2)SC1=S)Nc1ccc(O)cc1,.,.,.,.
Cc1cc2nc(-c3ccc(SCc4ccccc4C#N)nc3)[nH]c2cc1C,.,.,.,.
O=C(NC1CCCC1)c1cc2c(=O)n3ccccc3nc2s1,.,.,.,178.0
O=C1c2ccccc2C(=O)N1CCOc1cccc(Br)c1,.,.,.,.
CCc1nnc(NCC(=O)N2CCc3ccccc32)s1,.,.,.,.

# Screening data from PubChem BioAssay.
